The results in this text go back to PubChem BioAssay.

Test [1] is described as follows: stimulators of insulin release from INS-1E, primary screen, cell-based, 5 mM glucose, NPC library (AID 1117329;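 active means compound raises insulin release from rat beta cells at 5 mM glucose, no numeric limit stated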). To be noted: rat INS-1E insulin secretion, at 10 µM, stronger effect = higher value.
A short description of test [2]: growth inhibition of GSK3B-pretreated HCT116 cells – cell-based, CellTiter-Glo, 0.2 to 20 µM (AID 1117336;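 active means compounds lowering colon cancer cell viability after pretreatment blocking the GSK3B kinase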). To be noted: HCT116 viability after GSK3B inhibitor, at 20 µM, stronger effect = higher value.
Test [3] in a line: inhibition of endothelial tube formation, primary screen, imaging, VEGF stimulated, CD31 staining, tube area, NPC library (AID 1117340). The note with it: VEGF-stimulated ADSC/ECFC co-culture, at 10 µM, stronger effect = higher value.
A short description of test [4]: glucagon-like peptide 1 release enhancers, primary assay, NCI-H716 cell line, NPC library (AID 1117341;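 active means compound raises GLP1 secretion from the human gut endocrine cells, with no numeric limit stated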). The note with it: NCI-H716 cells, at 10 µM, stronger effect = higher value.
Test [5] can be described thus: HCT116 colon cancer cell growth inhibition, primary screen, CellTiter-Glo luminescence, NPC library (AID 1117342;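 active means compounds that lower survival of HCT116 colon cancer cells in the luminescence readout, no numeric limit stated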). To be noted: at 20 µM (top of the series).
Test [6] is described as follows: CellTiter-Glo luminescent readout of SW480 viability loss, NPC library primary (AID 1117343;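 active means compounds that lower viability of the colon cancer cells in the luminescence readout, with no numeric limit stated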). To be noted: CellTiter-Glo luminescence; at 20 µM (top of the series).
A short description of test [7]: decreased DLD-1 cellular survival, CellTiter-Glo luminescent readout, NPC compound collection, primary HTS (AID 1117346;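 active means compounds that lower survival of DLD-1 colon cancer cells in the luminescence readout, no cutoff given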). To be noted: DLD-1 viability, CellTiter-Glo luminescence; at 20 µM (top of the series).
The target in test [8] is 6-phosphogluconate dehydrogenase, decarboxylating (Homo sapiens) (UniProt P52209). Briefly: 6PGD enzyme inhibitors, primary screen, biochemical, human, recombinant enzyme, NADPH absorbance (AID 1159550;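 active means at least 20% inhibition of 6-phosphogluconate dehydrogenase activity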). To be noted: recombinant 6PGD, NADPH absorbance 341 nm; at 10 µM; stronger effect = higher value.
Chain of 6-phosphogluconate dehydrogenase, decarboxylating (Homo sapiens) (P52209 whole entry, looked up): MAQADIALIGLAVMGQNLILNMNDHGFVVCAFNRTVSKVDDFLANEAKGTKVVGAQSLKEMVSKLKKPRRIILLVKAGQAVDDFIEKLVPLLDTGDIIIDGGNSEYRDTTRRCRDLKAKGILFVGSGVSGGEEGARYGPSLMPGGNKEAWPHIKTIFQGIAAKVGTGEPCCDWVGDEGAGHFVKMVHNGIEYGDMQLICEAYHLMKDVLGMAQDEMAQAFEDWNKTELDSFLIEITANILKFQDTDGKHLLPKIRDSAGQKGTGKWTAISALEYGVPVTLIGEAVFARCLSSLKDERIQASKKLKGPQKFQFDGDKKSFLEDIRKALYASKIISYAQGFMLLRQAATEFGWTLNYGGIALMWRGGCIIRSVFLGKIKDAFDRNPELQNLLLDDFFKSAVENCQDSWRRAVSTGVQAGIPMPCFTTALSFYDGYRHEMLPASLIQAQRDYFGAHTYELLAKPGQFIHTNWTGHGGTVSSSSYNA
The nature of test [9]: differential killing of epithelial or mesenchymal cells, primary screen, imaging, PC-3E GFP, TEM4-18 mCherry, co-culture (AID 1345086;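 active means compounds killing one labelled cell type while sparing the other, by normalised counts and ratio limits, not self-fluorescent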;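 on all read-outs here: cells exposed to compound for 72 h before imaging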;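 on red/green cell ratio (normalised): normalised mesenchymal count divided by normalised epithelial count so high means epithelial killing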). To be noted: imaging cell counts, at 1 µM; for red/green cell ratio (normalised): actives lie on both sides, counts scaled to control wells, 1 = unselective.
A short description of test [10]: growth inhibition of DIPG glioma cells, dose response, cell-based, SU-DIPG-XIII, MIPE4.0, CellTiter-Glo, qHTS (AID 1347061; cut-off not given, nearly all actives have AC50 up to about 37 µM;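 further: cells exposed to compound for 48 hours before readout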). The note with it: SU-DIPG-XIII viability, CellTiter-Glo ATP luminescence.
Test [11] in a line: growth inhibition of DIPG glioma cells, dose response, cell-based, JHH-DIPG-1, MIPE4.0, CellTiter-Glo, qHTS (AID 1347062; cut-off not given, nearly all actives have AC50 up to about 27 µM;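 on AC50: cells exposed to compound for two days before readout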). The note with it: JHH-DIPG-1 viability, CellTiter-Glo ATP luminescence.
The nature of test [12]: growth inhibition of DIPG glioma cells, dose response, cell-based, SU-DIPG-IV, MIPE4.0, CellTiter-Glo, qHTS (AID 1347063; cut-off not given, nearly all actives have AC50 up to about 30 µM;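 further: compound exposure lasted 48 hours before the viability readout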). The note with it: SU-DIPG-IV viability, CellTiter-Glo ATP luminescence.
A short description of test [13]: growth inhibition of DIPG glioma cells, dose response, cell-based, SU-DIPG-XVII, MIPE5.0, CellTiter-Glo, qHTS (AID 1347060; cut-off not given, nearly all actives have AC50 up to about 26 µM;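 further: cells exposed to compound for 48 hours before viability readout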). To be noted: SU-DIPG-XVII viability, CellTiter-Glo ATP luminescence.
Test [14] is described as follows: growth inhibition of DIPG glioma cells, dose response, cell-based, SU-DIPG-XIII, MIPE5.0, CellTiter-Glo, qHTS (AID 1347064; cut-off not given, nearly all actives have AC50 up to about 23 µM;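 on AC50: cells exposed to compound for 48 hours before the viability read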). To be noted: SU-DIPG-XIII viability, CellTiter-Glo ATP luminescence.
The mark [15] stands for this setting: measured here: epithelial PC-3E GFP cell survival.
[16] abbreviates: measured here: mesenchymal TEM4-18 mCherry cell survival.

Results filed as inconclusive are left out. Activity calls are given as the source filed them.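 How the source made its calls, unless noted: active means compound that reduces growth-factor-driven endothelial tube area in a mixed cell culture, no cutoff stated; inactive means the rest.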

As to `OC[C@H]1O[C@@H](Oc2ccc(O)cc2)[C@H](O)[C@@H](O)[C@@H]1O`, the insulin secretion stimulation in [1] is -0.6% (inactive). The viability decrease in test [2] is -2.2% (inactive). Besides, the tube area decrease in [3] is 1% (inactive). For the same compound, the GLP1 secretion stimulation in [4] was -2.9% (inactive). Moreover, the inhibition of viability in test [5] is -1.8% (inactive). The viability decrease (inhibition) in test [6] is 2.3% (active); in test [7] it was -10.8% (inactive). The inhibition in [8] is 17.9% (inactive). In [9], the red/green cell ratio (normalised) is 1.05 (inactive). Besides, the results for the normalised cell number in test [9] (setting [15]) and in test [9] (setting [16]) were 1.15 and 1.21, respectively. The result in [10], in test [11] and in test [12] was inactive.

Regarding `CC(C)COCC(CN(Cc1ccccc1)c1ccccc1)N1CCCC1` (stereo not given), the insulin secretion stimulation in [1] is 4.8% (inactive). For the same compound, the viability decrease in test [2] was 98% (active). In addition, the tube area decrease in test [3] is 32.8% (inactive). Moreover, the GLP1 secretion stimulation in [4] is 4.3% (inactive). Further, the inhibition of viability in test [5] is 105% (active). In addition, the viability decrease (inhibition) in test [6] is 117% (active); in test [7], 97% (active). Also, in [8], the inhibition was 1.94% (inactive). In addition, the red/green cell ratio (normalised) in test [9] is 1.11 (inactive). In addition, the normalised cell number in test [9] (setting [15]) turned out to be 1.06; in test [9] (setting [16]) it was 1.18. For the same compound, the half-maximal activity concentration (AC50) in test [13] is 20.9 µM (active); in test [14] it was 14.8 µM (active).

For `Cc1nnc(NS(=O)(=O)c2ccc(N)cc2)s1`, the insulin secretion stimulation in test [1] was -2.4% (inactive). Further, the viability decrease in [2] is 6.15% (inactive). The tube area decrease in test [3] is 19.3% (inactive). In addition, the GLP1 secretion stimulation in test [4] is 2.8% (inactive). Besides, in test [5], the inhibition of viability was 0.2% (inactive). The viability decrease (inhibition) in test [6] was 86.3% (active); in test [7], 3.2% (inactive). Moreover, in test [8], the inhibition is -8.84% (inactive). For the same compound, the red/green cell ratio (normalised) in test [9] is 1.39 (inactive). In addition, the values for the normalised cell number in [9] (setting [15]) and in test [9] (setting [16]) were 0.96 and 1.33, respectively. Moreover, the AC50 in test [10] is 20.9 µM (active); in [11] it was 1.32 µM (active). Also, in test [14], the result was inactive.

Consider `CC(C)(Sc1cc(C(C)(C)C)c(O)c(C(C)(C)C)c1)Sc1cc(C(C)(C)C)c(O)c(C(C)(C)C)c1`, for which, in [1], the insulin secretion stimulation was 3.7% (inactive). For the same compound, the viability decrease in test [2] is -20.3% (inactive). Also, the tube area decrease in test [3] was -25% (inactive). Further, the GLP1 secretion stimulation in [4] is 0.8% (inactive). In addition, in test [5], the inhibition of viability is 1.57% (inactive). Also, the figures for the viability decrease (inhibition) in test [6] and in [7] were 9.4% (inactive) and 37.1% (inactive), respectively. Further, the inhibition in test [8] was 6.05% (inactive). Further, the red/green cell ratio (normalised) in test [9] is 1.01 (inactive). The values for the normalised cell number in test [9] (setting [15]) and in test [9] (setting [16]) were 1.14 and 1.16, respectively. Also, the compound was classed as inactive in [10], in test [11] and in [12].

`Nc1ncnc2c1ncn2[C@@H]1O[C@H](CO)[C@@H](O)[C@H]1O`: the insulin secretion stimulation in test [1] is 2.7% (inactive). The viability decrease in test [2] was 41.9% (inactive). Besides, in [3], the tube area decrease was 30.3% (inactive). The GLP1 secretion stimulation in test [4] was -0.1% (inactive). Moreover, the inhibition of viability in [5] is 33.7% (inactive). For the same compound, the viability decrease (inhibition) in [6] is 27% (inactive); in test [7] it was 19.1% (inactive). Moreover, in [8], the inhibition was 2.2% (inactive). The red/green cell ratio (normalised) in test [9] is 1.15 (inactive). The values for the normalised cell number in test [9] (setting [15]) and in test [9] (setting [16]) were 0.81 and 0.94, respectively. The AC50 in [10] is 18.7 µM (active); in test [11], 0.935 µM (active).

Take `COc1ccc2cc3[n+](cc2c1OC)CCc1cc2c(cc1-3)OCO2`: in test [1], the insulin secretion stimulation was 1.05% (inactive). Besides, the viability decrease in test [2] is 57.5% (active). The tube area decrease in test [3] was 57.3% (active). Also, in test [4], the GLP1 secretion stimulation was 0.3% (inactive). For the same compound, the inhibition of viability in [5] is 84% (active). Besides, the figures for the viability decrease (inhibition) in [6] and in test [7] were 33.2% (inactive) and 62.7% (active), respectively. Moreover, in test [8], the inhibition was 10.3% (inactive). Also, the red/green cell ratio (normalised) in test [9] was 0.81 (inactive). The normalised cell number in test [9] (setting [15]) is 0.85; in test [9] (setting [16]) it was 0.69. The AC50 was 18.6 µM (active) in test [13], 4.18 µM (active) in test [11] and 16.6 µM (active) in [14].

Turning to `NC(=O)N/N=C/c1ccc([N+](=O)[O-])o1`, the insulin secretion stimulation in test [1] was -0.4% (inactive). In test [2], the viability decrease is 45.2% (inactive). In addition, in test [3], the tube area decrease was -17% (inactive). Besides, in [4], the GLP1 secretion stimulation was -2.5% (inactive). Besides, the inhibition of viability in test [5] is 45.3% (inactive). Also, the viability decrease (inhibition) in test [6] is 68.8% (active); in test [7] it was -6.7% (inactive). For the same compound, in test [8], the inhibition is 5.85% (inactive). Further, the red/green cell ratio (normalised) in [9] was 1.13 (inactive). Further, the normalised cell number stood at 0.55 in [9] (setting [15]) and 0.62 in test [9] (setting [16]). The compound was classed as inactive in test [10].

Consider `NCCCCCC(=O)O`, for which the insulin secretion stimulation in test [1] was -1.3% (inactive). The viability decrease in test [2] is -23% (inactive). Besides, the tube area decrease in [3] was 15.9% (inactive). Further, the GLP1 secretion stimulation in [4] was 1.1% (inactive). In test [5], the inhibition of viability was -10.8% (inactive). Further, the viability decrease (inhibition) is 9.9% (inactive) in [6] and -9.4% (inactive) in test [7]. Moreover, the inhibition in test [8] was 11.8% (inactive). Further, the red/green cell ratio (normalised) in test [9] was 0.92 (inactive). Moreover, the normalised cell number in [9] (setting [15]) turned out to be 1.31; in test [9] (setting [16]), 1.21. The result in test [10], in test [11], in [12] and in [14] was inactive.

On to `CCCCOc1ccc(CC(=O)NO)cc1`, for which the insulin secretion stimulation in test [1] was 10.6% (inactive). The viability decrease in test [2] was 24.3% (inactive). Also, the tube area decrease in test [3] was -1.4% (inactive). The GLP1 secretion stimulation in [4] is -1.1% (inactive). Besides, the inhibition of viability in [5] is 12.7% (inactive). Further, the viability decrease (inhibition) was 35.2% (inactive) in test [6] and 11.6% (inactive) in test [7]. Further, in test [8], the inhibition was -6.77% (inactive). The red/green cell ratio (normalised) in test [9] is 1.05 (inactive). The normalised cell number in test [9] (setting [15]) turned out to be 0.59; in [9] (setting [16]), 0.61. For the same compound, the results for the AC50 in [10] and in test [12] were 23.5 µM (active) and 20.9 µM (active), respectively. Also, in [14], the call was inactive.

Consider `Cn1c(=O)c2c(ncn2C)n(C)c1=O`, for which the insulin secretion stimulation in [1] was 4.3% (inactive). Moreover, the viability decrease in test [2] was -1.7% (inactive). Besides, in test [3], the tube area decrease is 16.4% (inactive). The GLP1 secretion stimulation in test [4] is -0.2% (inactive). The inhibition of viability in test [5] is -8.8% (inactive). Also, the values for the viability decrease (inhibition) in test [6] and in test [7] were -11.7% (inactive) and 7.2% (inactive), respectively. Besides, the inhibition in test [8] is 8.55% (inactive). Also, in test [9], the red/green cell ratio (normalised) is 0.97 (inactive). Moreover, the figures for the normalised cell number in test [9] (setting [15]) and in [9] (setting [16]) were 1.17 and 1.14, respectively. Further, the compound was classed as inactive in test [10], in test [11] and in [14].

For `COc1ccc(C(=O)CC(=O)c2ccc(C(C)(C)C)cc2)cc1`, the insulin secretion stimulation in test [1] was 1.3% (inactive). In test [2], the viability decrease was -88.8% (inactive). The tube area decrease in [3] is -15.2% (inactive). In addition, the GLP1 secretion stimulation in [4] is -3.2% (inactive). Further, the inhibition of viability in [5] is 15.8% (inactive). The figures for the viability decrease (inhibition) in [6] and in [7] were 18.1% (inactive) and 16.6% (inactive), respectively. Also, the inhibition in test [8] was -0.365% (inactive). Further, the red/green cell ratio (normalised) in test [9] is 1.31 (inactive). Also, the normalised cell number in test [9] (setting [15]) came to 0.9; in test [9] (setting [16]), 1.18. The figures for the AC50 in test [11] and in test [12] were 3.72 µM (active) and 5.26 µM (active), respectively.
